# Results: the supplement of paper PMC6555819
# Key:
# Assay in all cases: PBM binding z-score (relative to random genomic background probes); higher = stronger binding; sequences stand for … in GC…GCGATTGACAGCGTAGAATGAAGG
# [1] = test system: FXR:RXRa (NR concentration 270 nM, RXRa partner concentration 90 nM)
# Procedure, shortened: (§1)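 The probes on custom Agilent 4×180K protein-binding microarrays were double-stranded, with 34-nt variable regions bearing direct-repeat seeds, single-nucleotide variants, half-site ablations and random human genomic background sequences. Incubation lasted 1 h with ligand-free nuclear receptor dimers in PBS pH 7.4, 2% milk, 0.02% Triton X-100, 1 mM DTT, 0.2 mg/mL BSA and 0.4 mg/ml salmon testes DNA. Antibodies against each partner (one per run) detected bound dimers, and fluorescence scans were regression-normalized. Binding z-scores take the random background probes as reference.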
# [2] = test system: LXRa:RXRa (NR concentration 270 nM, RXRa partner concentration 90 nM)
# Procedure, shortened: as §1
# [3] = test system: LXRa homodimer (NR concentration 270 nM)
# Procedure, shortened: as §1
# [4] = test system: LXRb:RXRa (NR concentration 270 nM, RXRa partner concentration 90 nM)
# Procedure, shortened: as §1
# [5] = test system: LXRb homodimer (NR concentration 270 nM)
# Procedure, shortened: as §1
# [6] = test system: PPARa:RXRa (NR concentration 270 nM, RXRa partner concentration 90 nM)
# Procedure, shortened: as §1
# [7] = test system: PPARg:RXRa (NR concentration 180 nM, RXRa partner concentration 90 nM)
# Procedure, shortened: as §1
# [8] = test system: PPARg:RXRa 270nM:90nM, anti-RXR (NR concentration 270 nM, RXRa partner concentration 90 nM)
# Procedure, shortened: as §1
# [9] = test system: PPARg:RXRa 30nM:10nM, anti-RXR (NR concentration 30 nM, RXRa partner concentration 10 nM)
# Procedure, shortened: as §1
# [10] = test system: PPARg:RXRa 90nM:30nM, anti-RXR (NR concentration 90 nM, RXRa partner concentration 30 nM)
# Procedure, shortened: as §1
sequence,measurement,setting,value
AGTCAAAGTTAACTAGGTAACGTAAGATTCAGCT,PBM binding z-score,[1],-0.192
same,PBM binding z-score,[2],0.0304
same,PBM binding z-score,[3],-0.49
same,PBM binding z-score,[4],-0.0459
same,PBM binding z-score,[5],-0.318
same,PBM binding z-score,[6],2.16
same,PBM binding z-score,[7],2.33
same,PBM binding z-score,[8],2.5
same,PBM binding z-score,[9],0.593
same,PBM binding z-score,[10],1.89
TCTTGTAGATCAATAGCGGTTAAGAAAGTGCGCT,PBM binding z-score,[1],0.25
same,PBM binding z-score,[2],0.57
same,PBM binding z-score,[3],0.174
same,PBM binding z-score,[4],0.435
same,PBM binding z-score,[5],-0.253
same,PBM binding z-score,[6],0.5
same,PBM binding z-score,[7],-0.524
same,PBM binding z-score,[8],1.28
same,PBM binding z-score,[9],2.75
same,PBM binding z-score,[10],2.17
TGTCAAAGTTAAAAGGTAACGTAAGTATCCACAC,PBM binding z-score,[1],0.429
same,PBM binding z-score,[2],0.482
same,PBM binding z-score,[3],-0.245
same,PBM binding z-score,[4],0.823
same,PBM binding z-score,[5],-0.178
same,PBM binding z-score,[6],2.09
same,PBM binding z-score,[7],2.26
same,PBM binding z-score,[8],3.15
same,PBM binding z-score,[9],1.03
same,PBM binding z-score,[10],2.13
CCTACTGGGGCATAAGGTTACCATAAGCCAGCCC,PBM binding z-score,[1],0.331
same,PBM binding z-score,[2],1.69
same,PBM binding z-score,[3],-0.117
same,PBM binding z-score,[4],0.717
same,PBM binding z-score,[5],-0.859
same,PBM binding z-score,[6],2.47
same,PBM binding z-score,[7],3.73
same,PBM binding z-score,[8],4.44
same,PBM binding z-score,[9],2.09
same,PBM binding z-score,[10],4.09
ACTATTAGTTGACATAGGGCAACCGATACGACGC,PBM binding z-score,[1],0.176
same,PBM binding z-score,[2],0.333
same,PBM binding z-score,[3],0.152
same,PBM binding z-score,[4],0.7
same,PBM binding z-score,[5],0.719
same,PBM binding z-score,[6],0.537
same,PBM binding z-score,[7],1.45
same,PBM binding z-score,[8],0.934
same,PBM binding z-score,[9],0.646
same,PBM binding z-score,[10],1
ATCGAAAGGACGACGAGGTGAGTATACACCGTTT,PBM binding z-score,[1],0.179
same,PBM binding z-score,[2],-0.132
same,PBM binding z-score,[3],-0.204
same,PBM binding z-score,[4],-0.324
same,PBM binding z-score,[5],-0.355
same,PBM binding z-score,[6],-0.0942
same,PBM binding z-score,[7],1.08
same,PBM binding z-score,[8],-0.0154
same,PBM binding z-score,[9],0.318
same,PBM binding z-score,[10],0.299
ATCTCTAGGTAAAGATAGTACAGTGAATGCAAAT,PBM binding z-score,[1],0.368
same,PBM binding z-score,[2],1.08
same,PBM binding z-score,[3],0.357
same,PBM binding z-score,[4],0.211
same,PBM binding z-score,[5],0.424
same,PBM binding z-score,[6],0.263
same,PBM binding z-score,[7],1.13
same,PBM binding z-score,[8],0.762
same,PBM binding z-score,[9],0.819
same,PBM binding z-score,[10],0.761
TTACCAATGTGAAAGGTCGTTGATGCACGCCTTG,PBM binding z-score,[1],1.7
same,PBM binding z-score,[2],2.12
same,PBM binding z-score,[3],0.874
same,PBM binding z-score,[4],1.91
same,PBM binding z-score,[5],0.227
same,PBM binding z-score,[6],3.26
same,PBM binding z-score,[7],4.36
same,PBM binding z-score,[8],5.96
same,PBM binding z-score,[9],3.68
same,PBM binding z-score,[10],6.14
TCATGTAGGTAATACAGGTGAAAGTCGGCATCTA,PBM binding z-score,[1],0.0966
same,PBM binding z-score,[2],0.506
same,PBM binding z-score,[3],0.125
same,PBM binding z-score,[4],0.469
same,PBM binding z-score,[5],-0.485
same,PBM binding z-score,[6],1.63
same,PBM binding z-score,[7],1.15
same,PBM binding z-score,[8],1.94
same,PBM binding z-score,[9],2.84
same,PBM binding z-score,[10],2.25
TCTTGTAGATCAAAAGTTAAGAAAGCCGAAGCCT,PBM binding z-score,[1],0.493
same,PBM binding z-score,[2],0.329
same,PBM binding z-score,[3],-0.368
same,PBM binding z-score,[4],0.277
same,PBM binding z-score,[5],-0.137
same,PBM binding z-score,[6],1.31
same,PBM binding z-score,[7],1.83
same,PBM binding z-score,[8],4.32
same,PBM binding z-score,[9],3.84
same,PBM binding z-score,[10],4.55
ATCTCTAGGTAAAGTTAAGTGAAAGATCGATAGA,PBM binding z-score,[1],0.787
same,PBM binding z-score,[2],0.68
same,PBM binding z-score,[3],0.216
same,PBM binding z-score,[4],0.185
same,PBM binding z-score,[5],0.709
same,PBM binding z-score,[6],0.332
same,PBM binding z-score,[7],0.903
same,PBM binding z-score,[8],1.19
same,PBM binding z-score,[9],0.64
same,PBM binding z-score,[10],1.04
CGTCCAAGGTCAGCAGGTCAGTGAAAGCGACGTG,PBM binding z-score,[1],5.62
same,PBM binding z-score,[2],4
same,PBM binding z-score,[3],0.313
same,PBM binding z-score,[4],3.11
same,PBM binding z-score,[5],-0.277
same,PBM binding z-score,[6],4.76
same,PBM binding z-score,[7],4.12
same,PBM binding z-score,[8],4.39
same,PBM binding z-score,[9],0.905
same,PBM binding z-score,[10],2.91
AGAATGAGGGTAAGATCAGGGAAACAGAATACAT,PBM binding z-score,[1],0.539
same,PBM binding z-score,[2],0.166
same,PBM binding z-score,[3],0.147
same,PBM binding z-score,[4],0.566
same,PBM binding z-score,[5],0.276
same,PBM binding z-score,[6],0.918
same,PBM binding z-score,[7],0.981
same,PBM binding z-score,[8],0.698
same,PBM binding z-score,[9],0.455
same,PBM binding z-score,[10],0.409
AATACAAGGTCACTAGGCCAGAGTAGGTACGAAT,PBM binding z-score,[1],7.35
same,PBM binding z-score,[2],6.14
same,PBM binding z-score,[3],4.32
same,PBM binding z-score,[4],4.79
same,PBM binding z-score,[5],2.19
same,PBM binding z-score,[6],6.29
same,PBM binding z-score,[7],8.24
same,PBM binding z-score,[8],6.63
same,PBM binding z-score,[9],3.8
same,PBM binding z-score,[10],6.05
CCAGACAGGTGTGAAGGTAACTCAGCCTCGATTA,PBM binding z-score,[1],-0.289
same,PBM binding z-score,[2],-0.378
same,PBM binding z-score,[3],0.0718
same,PBM binding z-score,[4],-0.315
same,PBM binding z-score,[5],-0.724
same,PBM binding z-score,[6],-0.298
same,PBM binding z-score,[7],0.084
same,PBM binding z-score,[8],-0.131
same,PBM binding z-score,[9],-0.615
same,PBM binding z-score,[10],-0.443
CCTCGCAGGACAACAGGAGGTCAGAGCTGCCAGA,PBM binding z-score,[1],0.787
same,PBM binding z-score,[2],1.63
same,PBM binding z-score,[3],1.92
same,PBM binding z-score,[4],1.05
same,PBM binding z-score,[5],-0.469
same,PBM binding z-score,[6],1.73
same,PBM binding z-score,[7],0.326
same,PBM binding z-score,[8],-0.0198
same,PBM binding z-score,[9],-0.833
same,PBM binding z-score,[10],-0.445
AGAACGAGGGCACGTTGAGTTGATAGCAGAGTAG,PBM binding z-score,[1],0.758
same,PBM binding z-score,[2],0.705
same,PBM binding z-score,[3],-0.372
same,PBM binding z-score,[4],0.249
same,PBM binding z-score,[5],-0.789
same,PBM binding z-score,[6],2.23
same,PBM binding z-score,[7],2.19
same,PBM binding z-score,[8],1.42
same,PBM binding z-score,[9],0.235
same,PBM binding z-score,[10],0.958
TCGAGTAGGTTACCAAGGGGGCATTCAGCTTTCT,PBM binding z-score,[1],1.44
same,PBM binding z-score,[2],4.34
same,PBM binding z-score,[3],0.768
same,PBM binding z-score,[4],4.55
same,PBM binding z-score,[5],6.02
same,PBM binding z-score,[6],2.95
same,PBM binding z-score,[7],1.48
same,PBM binding z-score,[8],3.04
same,PBM binding z-score,[9],2.18
same,PBM binding z-score,[10],2.74
CGAACTAGGTCATTGACAGGACAGTGAGTAGTAA,PBM binding z-score,[1],4.28
same,PBM binding z-score,[2],3.06
same,PBM binding z-score,[3],0.194
same,PBM binding z-score,[4],1.92
same,PBM binding z-score,[5],-0.291
same,PBM binding z-score,[6],4.8
same,PBM binding z-score,[7],7.21
same,PBM binding z-score,[8],6.03
same,PBM binding z-score,[9],3.7
same,PBM binding z-score,[10],5.57
ATCTCTAGTTAAAAGTTCAGTGAATCCCGAGGAT,PBM binding z-score,[1],0.652
same,PBM binding z-score,[2],1.49
same,PBM binding z-score,[3],1.82
same,PBM binding z-score,[4],0.877
same,PBM binding z-score,[5],1.25
same,PBM binding z-score,[6],1.64
same,PBM binding z-score,[7],1.4
same,PBM binding z-score,[8],3.41
same,PBM binding z-score,[9],1.59
same,PBM binding z-score,[10],3.49
CCGACTGGGGCAGGAAGGTTACCATACCATCCGG,PBM binding z-score,[1],-0.0935
same,PBM binding z-score,[2],-0.228
same,PBM binding z-score,[3],-0.392
same,PBM binding z-score,[4],-0.202
same,PBM binding z-score,[5],-0.995
same,PBM binding z-score,[6],0.76
same,PBM binding z-score,[7],0.782
same,PBM binding z-score,[8],0.189
same,PBM binding z-score,[9],-0.465
same,PBM binding z-score,[10],-0.0165
ACAGACAGGTGATGAAGGTAACTCCGGCTATCAT,PBM binding z-score,[1],0.229
same,PBM binding z-score,[2],0.181
same,PBM binding z-score,[3],-0.0879
same,PBM binding z-score,[4],-0.149
same,PBM binding z-score,[5],-0.444
same,PBM binding z-score,[6],0.23
same,PBM binding z-score,[7],0.658
same,PBM binding z-score,[8],-0.261
same,PBM binding z-score,[9],-0.0835
same,PBM binding z-score,[10],-0.0688
CCTTACGGGTCACTCCAGGTAATAGCATCGGAGT,PBM binding z-score,[1],5.01
same,PBM binding z-score,[2],5.21
same,PBM binding z-score,[3],0.164
same,PBM binding z-score,[4],3.31
same,PBM binding z-score,[5],0.11
same,PBM binding z-score,[6],4.59
same,PBM binding z-score,[7],3.75
same,PBM binding z-score,[8],3.97
same,PBM binding z-score,[9],1.47
same,PBM binding z-score,[10],2.94
AGTCAAAGTTCATCTAGGAAACGTAAGATATGCT,PBM binding z-score,[1],6.71
same,PBM binding z-score,[2],5.87
same,PBM binding z-score,[3],4.88
same,PBM binding z-score,[4],3.9
same,PBM binding z-score,[5],2.09
same,PBM binding z-score,[6],4.85
same,PBM binding z-score,[7],6.43
same,PBM binding z-score,[8],6.21
same,PBM binding z-score,[9],3.53
same,PBM binding z-score,[10],5.16
